Assay results taken from ChEMBL document CHEMBL3433997, “St. Jude Leishmania screening dataset” (2016).

Key:
Format in all cases: functional
[1] = biological target: Solute carrier family 2, facilitated glucose transporter member 1 (Homo sapiens) (UniProt P11166); test: ST_JUDE_LEISH: Cytotoxicity at 2uM final concentration against transgenic Leishmania Mexicana promastigotes LmGLUT1 that are glucose transport deficient and complemented with the human glucose transporter GLUT1. Activity is measured by DNA content using SYBR green in vitro
Chain of Solute carrier family 2, facilitated glucose transporter member 1 (Homo sapiens) (P11166 whole entry): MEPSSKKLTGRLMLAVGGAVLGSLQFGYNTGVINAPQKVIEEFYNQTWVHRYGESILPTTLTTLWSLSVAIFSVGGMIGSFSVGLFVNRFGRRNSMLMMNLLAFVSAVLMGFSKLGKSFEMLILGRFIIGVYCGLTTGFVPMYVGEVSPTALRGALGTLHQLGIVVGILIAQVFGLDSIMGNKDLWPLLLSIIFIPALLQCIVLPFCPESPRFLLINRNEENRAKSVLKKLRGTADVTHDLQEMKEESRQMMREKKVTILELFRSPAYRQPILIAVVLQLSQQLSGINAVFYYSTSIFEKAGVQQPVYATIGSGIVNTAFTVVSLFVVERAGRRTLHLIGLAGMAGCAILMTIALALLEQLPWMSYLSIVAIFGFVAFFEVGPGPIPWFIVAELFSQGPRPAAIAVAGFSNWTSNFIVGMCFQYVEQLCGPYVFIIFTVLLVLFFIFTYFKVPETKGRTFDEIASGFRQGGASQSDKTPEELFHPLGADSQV

[2] = biological target: Hexose transporter 1 (Plasmodium falciparum) (UniProt O97467); test: ST_JUDE_LEISH: Cytotoxicity at 2uM final concentration against transgenic Leishmania Mexicana promastigotes LmPfHT that are glucose transport deficient and complemented with the Plasmodium falciparum hexose transporter. Activity is measured by DNA content using SYBR green in vitro
[3] = biological target: Glucose transporter (Leishmania mexicana) (UniProt O61059); test: ST_JUDE_LEISH: Cytotoxicity at 2uM final concentration against transgenic Leishmania Mexicana promastigotes LmGT2 that are glucose transport deficient and complemented with the L. Mexicana glucose transporter 2. Activity is measured by DNA content using SYBR green in vitro

| SMILES | inhibition [1] [%] | inhibition [2] [%] | inhibition [3] [%] |
| --- | --- | --- | --- |
| O=C(O)c1cccc2c(-c3ccncc3)cccc12 | 0.79 | 1.26 | 1.31 |
| O=S(=O)(Nc1cccc(F)c1CNCc1ccccn1)c1ccc(Cl)c(Cl)c1 | -1.4 | 0.71 | -2.5 |
| COc1ccc(Br)cc1C1C2C(=O)N(c3ccc(Br)cc3)C(=O)C2C2(C(=O)O)CC(OCc3ccccc3)CN12 (stereo not drawn) | 12.4 | 12 | 10.2 |
| CC(C)(C)c1ccc2[nH]c(-c3ccc(C(=O)NCc4cccc(C(F)(F)F)c4)cc3)nc2c1 | -0.02 | 0.63 | 3.09 |
| O=C(Nc1cc(Cl)cc(Cl)c1)c1cnn(-c2ccc(F)cc2)c1C1CCNCC1 | -0.33 | -0.39 | 1.72 |
| CCc1nc(N)nc(N)c1-c1ccccc1 | 2.31 | 2.67 | 3.69 |
| Cc1cc(N(C)C)nc(Nc2ccc(NS(=O)(=O)c3ccccc3)cc2)n1 | 7.64 | 10.6 | 5.82 |
| O=[N+]([O-])c1cc(/C=N/Nc2nc3nonc3nc2Nc2ccc(F)cc2)c(Cl)cc1Cl | -0.53 | -0.25 | -0.83 |
| Cc1nc2ccc3ccc(CNc4ccc5c(c4)CN([C@@H](CCC(=O)O)C(=O)O)C5=O)cc3c2c(=O)[nH]1 | 1.71 | -0.99 | -1.52 |
| CC1(C)NC(N)=NC(=N)N1OCCCCOc1ccccc1 | -2.95 | 0.84 | -0.45 |
| COc1cc2nc(N3CCN(C(=O)c4ccc(N(C(=O)OC(C)(C)C)C(=O)OC(C)(C)C)cc4)CC3)nc(N)c2cc1OC | -0.43 | -0.06 | 0.52 |
| N#Cc1cccc(NC(=O)C2=C(CCc3ccc4c(c3)OCO4)NC(=O)NC2c2cccc(C#N)c2)c1 (stereo not drawn) | -0.43 | 0.52 | -0.7 |
| CCCNC(=O)C1CCN(C(c2ccccc2)c2ccc(Cl)c(Cl)c2)CC1 (stereo not drawn) | 4.42 | 5.75 | 3 |
| CC(C)[C@H]1CC[C@H](C)C[C@@H]1OC(=O)N[C@@H](Cc1ccc(O)cc1)C(=O)NC1CCN(Cc2ccc(OCCCN(C)C)cc2)C1 (stereo partly drawn) | 5.09 | 3.96 | 3.06 |
| CCOC(=O)NC1=NC(=N)N(OCCCOc2cc(Cl)c(Cl)cc2Cl)C(C)(C)N1 | -0.21 | -0.15 | 1.91 |
| COc1cc2nc(N3CCC(CNC(=O)c4ccc(-c5ccc(C(=O)N(C)C)cc5OCCN(C)C)cc4)CC3)nc(N)c2cc1OC | 0.34 | 0.98 | 0.37 |

| SMILES | inhibition [1] [%] | inhibition [2] [%] | inhibition [3] [%] |
| --- | --- | --- | --- |
| CCc1cc(Br)c(CNCCCNc2cc(=O)c3ccccc3[nH]2)s1 | 0.41 | -0.52 | -2.7 |
| CCNc1cc(C(=O)N[C@@H](Cc2ccccc2)[C@H](O)CN[C@@H]2CCc3ccccc32)cc(N2CCCCS2(=O)=O)c1 | 1.06 | 1.96 | 1.17 |
| COc1ccc2nc(C)cc(N/N=C/C=C/c3ccccc3)c2c1 | 5.48 | 7.46 | 3.79 |
| Cc1ccc(S(=O)(=O)N2CCCN(C(=O)c3cc(-c4ccccc4)[nH]n3)CC2)cc1 | -1.48 | 0.45 | 0.04 |
| N#CN1CC[C@@H](NS(=O)(=O)Cc2ccc(Cl)c(Cl)c2)C1 | 5.72 | 4.08 | 4.15 |
| CCCc1ccc(NC(=O)c2ccc(CN3CCCN(Cc4cccc(O)c4)CC3)cc2)cc1 | 3.2 | 2.61 | 3.95 |
| Cc1n[nH]c2ccc(-c3cc(OC[C@@H](N)Cc4ccccc4)cnc3-c3cc4ccccc4s3)cc12 | 8.58 | 3.69 | 2.02 |
| N#Cc1cc(C(=O)Nc2ccccc2)c(N)nc1SCC(=O)NC(c1ccccc1)c1cccs1 (stereo not drawn) | 4.19 | 1.36 | 4.48 |
| O=C(Nc1cccc(Cl)c1)N[C@H]1CCN(Cc2ccc(OCCCN3CCCCC3)cc2)C1 | 9.4 | 9.12 | 8.16 |
| Nc1nc(NCC2CCC(CNS(=O)(=O)c3cccc4ccccc34)CC2)nc2ccccc12 (stereo not drawn) | 7.11 | 3.12 | 1.21 |
| N#Cc1ccc2c(c1)CCN(CCC1CCC(NC(=O)/C=C/c3cnc4ccccc4c3)CC1)CC2 (stereo not drawn) | 8.52 | 4.53 | 3.67 |
| O=C(Nc1ccc(-c2oc(C(=O)NCCc3cccc(Cl)c3)cc2-c2ccncc2)cc1)Nc1cccc(Cl)c1 | 0.9 | 1.65 | 2.92 |
| O=C(Nc1ccc(N2CCN(C(=O)/C=C/c3ccccc3)CC2)c(Cl)c1)c1ccc([N+](=O)[O-])o1 | 58.5 | 68 | 13.7 |
| CC(Oc1ccc(Cl)cc1)C(=O)N(C)C1CCN(CCCCCNC(=O)/C=C/c2ccc(Cl)c(Cl)c2)CC1 (stereo not drawn) | 1.06 | 3.1 | 1.95 |
| COc1ccc(S(=O)(=O)NC2CCN(c3cc(C)nc(Nc4cccc(C#N)c4)n3)CC2)cc1 | 4.31 | 1.33 | 0.61 |
